These results are taken from ChEMBL document CHEMBL3988442, “University of Dundee, Small-Polar-MMV Screening Library” (2021).

Out of some 48,000 compounds screened, about 13,000 (27%) showed an effect of 50% or more. This is one part of the list.

For this test, the system named is Wolbachia pipientis. Kind of test: Anti-Wolbachia Cell-Based Screen. Format: functional. Further details: scale not given: in the data most compounds retested in dose-response had high values. The note with it: 5 µM.
For `Cc1ccc(S(=O)(=O)NCCNC(=O)c2ccoc2)cc1C`, the “Percent Effect” value is on record as 3.538%.
Take `CC(C)c1nc2c(n1C)CCN(CC(=O)NCc1ccccn1)C2`: the “Percent Effect” value amounted to -5.66%.
On to `CCc1cc(N2CCC(n3cc(C(=O)NC4CC4)nn3)CC2)ncn1`, for which the “Percent Effect” value is -11.68%.
The figure for `O=C(C[C@@H]1COC[C@H]2CN(CC3CCOCC3)C[C@@H]12)N1CCCCO1.O=C(O)C(F)(F)F` is -14.45%; for `Cc1ccc(N2CCCC3(CCN(C(=O)C4CC4)C3)C2)nn1` (stereo unspecified) it is 2.415%; for `Cn1cc(CNC2CCc3c(ccc(=O)n3Cc3cccnc3)C2)cn1.O=C(O)C(F)(F)F.O=C(O)C(F)(F)F` (stereo unspecified) it is 105.5%.
The value for `CNC(=O)C1Cc2ccccc2CN1CCCc1ccccc1` (stereo unspecified) was -8.054%; that for `Cn1ccnc1C1CCN(S(=O)(=O)c2ccc3oc(=O)[nH]c3c2)CC1` was -28.87%.
Take `CCn1cnnc1CNC(=O)C1CCCN(Cc2cccc(F)c2)C1` (stereo unspecified): the “Percent Effect” value is on record as 3.888%.
In the case of `CC(C)Oc1ncnc2c1CCN(Cc1cccs1)CC2`, the “Percent Effect” value was found to be 10.07%.
The figure for `COc1cc(C)cc(C(C(=O)O)N(C)Cc2ccon2)c1OC` (stereo unspecified) is -2.337%.
The value for `O=C(Nc1ccc(CN2CCOCC2)cc1)c1nccn2ccnc12` was -3.19%; that for `c1cc(-c2n[nH]cc2-c2ccnc(N3CCCC3)n2)ccn1` was 100.8%.
The figure for `Cn1cccc1C(=O)NCc1cn2c(n1)CN(C(=O)c1ccsc1)CC2` is 7.383%.
On to `Cc1ccc(N2CC[C@@H]3O[C@@H](c4ccncn4)C[C@H]3C2)nn1`, for which the “Percent Effect” value is recorded as 17.26%.
The value for `Cc1ccc(C(=O)NC(CN2CCCC2)c2ccccc2)c(=O)[nH]1` (stereo unspecified) was -7.426%; that for `CS(=O)(=O)CCC(=O)NC1(c2cccc(Br)c2)CC1` was -24.79%.
The figure for `Cn1cc(CN2CCc3ccc(=O)n(Cc4ccncc4)c3CC2)cn1.O=C(O)C(F)(F)F.O=C(O)C(F)(F)F` is 104.6%; for `O=C(NCc1ccco1)[C@H]1C[C@H]2OCC[C@H]2N(C(=O)c2ccncc2)C1.O=C(O)C(F)(F)F` it is -2.028%.
For the compound `Cc1nc(-c2ccsc2)sc1C(=O)N1CCn2c(C)nnc2C1`, the “Percent Effect” value is reported as -8.635%.
Turning to `CC(C)N1CCO[C@@H]2CN(C(=O)Cc3cccs3)CC[C@@H]2C1.O=C(O)C(F)(F)F`, the “Percent Effect” value is 111.3%.
With `Cc1ccnc(N2CCC(NCCOc3ccccc3)CC2)n1`, the “Percent Effect” value was -3.135%.
The value for `COC(=O)c1cccc(C(=O)N(C)Cc2cccc(F)c2)c1` was 85.67%.
The value for `CCN1CC(C(=O)N2CC(Oc3ccccc3Cl)C2)CCC1=O` (stereo unspecified) was -27.16%.
With `Cc1cc(CN(CCO)c2ccccc2)on1`, the “Percent Effect” value is -2.201%.
The value for `N#Cc1ccc(CN2C[C@@H]3OCC(=O)N(CC(N)=O)[C@@H]3C2)cc1` was -3.646%; that for `Cc1ccc(C(=O)N2CCN(CCc3cccs3)CC2)c(=O)[nH]1` was 4.078%; that for `O=c1cc(N2CCNCC2)cnn1Cc1noc(C2CCCC2)n1` was 5.676%.
The value for `CCN1CCn2c(C)cnc2C12CCN(C(=O)c1ccco1)CC2.O=C(O)C(F)(F)F.O=C(O)C(F)(F)F` was 97.51%; that for `Cc1occc1C(=O)N1CCCN(Cc2ncc(Cl)n2C)CC1` was 3.419%.
The figure for `O=C(Cc1ccon1)NC1CCCN(c2ccccc2F)C1=O` (stereo unspecified) is 99.65%.
Turning to `CSc1ccc(CN(C(=O)c2cc(C)[nH]c(=O)c2)C2CC2)cc1`, the “Percent Effect” value is 12.75%.
The figure for `O=S1(=O)NC(c2ccnc(N3CCCCC3)n2)=Nc2ccccc21` is 89.99%; for `CCc1n[nH]c(C2CN(C(=O)c3cc(C4CC4)on3)CCO2)n1` (stereo unspecified) it is 117.8%.
Regarding `CN(CC(N)=O)S(=O)(=O)c1ccc(F)cc1F`, the “Percent Effect” value was -1.274%.
The value for `Cc1noc(CN(Cc2ccc3c(c2)OCO3)Cc2ccc(C)o2)n1` was 1.784%.
The value for `c1cnnc(N2CCCC2CNCc2nnc(C3CC3)o2)c1` (stereo unspecified) was -1.218%.
The value for `COC(=O)c1ccccc1C(=O)N(CCN(C)C)Cc1sccc1C` was -10.61%.
In the case of `Cc1nnc(N2CCCC3(CN(Cc4ccc(C)s4)CCO3)C2)o1.O=C(O)C(F)(F)F.O=C(O)C(F)(F)F` (stereo unspecified), the “Percent Effect” value was -0.4451%.
The figure for `COc1cc(N2CCC3(CC2)CC(N2CCOCC2)C3)ncn1.O=C(O)C(F)(F)F` is -37.73%; for `Cc1ccccc1C(C(=O)NCCN1CCC(CO)CC1)N(C)C` (stereo unspecified) it is -0.033%; for `Cn1ccnc1CN1CCCN(C(=O)C2(C#N)CCCCC2)CC1` it is -11.9%.
The value for `O=C(Cc1ccsc1)N1C[C@@H]2OCCN(c3cnccn3)[C@@H]2C1.O=C(O)C(F)(F)F` was 19.14%; that for `c1cnn(CC2CN(c3ncnc4c3CCC4)CCO2)c1` (stereo unspecified) was -17.69%; that for `COc1ccc2nc(CNC(=O)c3cc(C(C)C)on3)[nH]c2c1` was -7.42%.
Take `COCCN1C(=O)CCC12CCCN(Cc1nccs1)CC2.O=C(O)C(F)(F)F` (stereo unspecified): the “Percent Effect” value is listed as 12.79%.
The figure for `CCOc1ccc(CC(=O)N2CCCC2c2cc(C)on2)cc1` (stereo unspecified) is 5.942%; for `CNS(=O)(=O)c1ccc(CN2CCN(Cc3ncccc3C)CC2)cc1` it is 2.71%.
The value for `CCn1c(C2CCCN(Cc3ccc4ccccc4n3)C2)nn(C)c1=O` (stereo unspecified) was 31.19%; that for `CC(C)NC(=O)NCCCc1cccc(F)c1` was -3.402%; that for `FC(F)c1nnc2ccc(N3CCC4(CCOC4)C3)nn12` (stereo unspecified) was -11.38%.
The value for `O=S(=O)(c1c(Cl)nc2sccn12)N1CCCC2(CCNC2)C1` (stereo unspecified) was -7.424%.
As to `Cc1cccc(C)c1OCCCN1CCC(n2cncn2)CC1`, the “Percent Effect” value worked out at 115.1%.
The value for `CN(CCOc1ccc(Br)cc1)Cc1cscn1` was -4.62%; that for `CC(C)N1CCOCC2(CN(Cc3ccco3)CCO2)C1` (stereo unspecified) was -3.394%.
Take `CC(CCn1cccn1)N1CCC(n2cc(C(C)(C)N)nn2)CC1` (stereo unspecified): the “Percent Effect” value turned out to be -1.676%.
The value for `O=C(O)C(F)(F)F.O=S1(=O)NCC2(CCN(c3ncccn3)CC2)COc2ccccc21` was 7.267%; that for `COCCN1CCC2(COCc3c(C)nc(N4CCOCC4)nc32)C1.O=C(O)C(F)(F)F` (stereo unspecified) was 8.185%.
On to `CCc1cnc(CN2CCCC2c2noc(C3CC3)n2)o1` (stereo unspecified), for which the “Percent Effect” value is 2.963%.
The value for `FC1(F)CCN(Cc2ccccn2)CC12CCN(c1ncccn1)C2.O=C(O)C(F)(F)F` (stereo unspecified) was 99.55%; that for `COc1ccc(-c2nc(CN3CC(n4nc(C)cc4C)C3)no2)cc1` was -0.6245%.
